Assay [1] is described as follows: CCTE_Shafer_MEA_acute_AB: CCTE's Alamar Blue Assay for Cytotoxicity in the Neural Acute Assay, Shafer Lab (AID 2284069).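 Note: active compounds lower the viability signal compared with DMSO wells.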 A digest of the protocol:
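Read-out: resazurin fluorescence (ex 544, em 590 nm) after CTB reagent at 1:6 dilution in fresh media. Cells: primary rat cortical neuron networks, DIV 13 or 15, chemically exposed on MEA plates; DMSO as negative control/baseline.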

Assay [2] can be described thus: CCTE_Shafer_MEA_acute_LDH: CCTE's Lactate Dehydrogenase Assay for Cytotoxicity in the Neural Acute Assay, Shafer Lab (AID 2284086).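 Note: active means LDH release rises above DMSO vehicle level.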 In outline: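 Cytotoxicity readout: spectrophotometric LDH activity in supernatant of rat primary cortical neurons, post-plating day 13 or 15, sampled after 40 min compound exposure; signal gain relative to DMSO baseline.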
The nature of assay [3]: CCTE_Shafer_MEA_dev_spike_duration_mean: CCTE's Neural Network Formation Assay for Mean Spike Duration, Shafer Lab (AID 2284051; active = hit-call score of the fitted dose curve at least 0.9, where 1 is the maximum; inactive = score below 0.9;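 note: mean network spike duration pooled as area under curve over DIV 5 to 12 recordings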;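 for AC50: potency for a decrease in mean network spike duration versus DMSO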). A digest of the protocol: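 Rat cortical primary cultures, 48-well MEA (16 electrodes/well); compound from plating, renewed DIV 5, 9. Network spike duration (AxIS adaptive detector) recorded DIV 5/7/9/12, combined as trapezoidal AUC; loss direction vs DMSO.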

Assay [4] can be described thus: CCTE_Shafer_MEA_dev_network_spike_duration_std: CCTE's Neural Network Formation Assay for Standard Deviation of Network Spike Duration, Shafer Lab (AID 2284052; active = hit-call score of the fitted dose curve at least 0.9, where 1 is the maximum; inactive = score below 0.9;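 note: hits are decreases in network spike duration SD versus DMSO vehicle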). In outline:
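Rat cortical cultures, 1.5 x 10^5 cells/well, exposed continuously from plating to DIV 12 with media/compound renewal at DIV 5, 9. Spontaneous activity recorded DIV 5/7/9/12, AxIS adaptive spike detector; AUC across days; negative direction vs DMSO.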

Assay [5] is described as follows: CCTE_Shafer_MEA_dev_per_network_spike_spike_number_mean: CCTE's Neural Network Formation Assay for Mean Number of Spikes in a Network Spike, Shafer Lab (AID 2284053; active = hit-call score of the fitted dose curve at least 0.9, where 1 is the maximum; inactive = score below 0.9). A digest of the protocol: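 Rat cortical primary cultures on 48-well MEA; compound from day 0, re-dosed with full media change DIV 5, 9. Recorded DIV 5, 7, 9, 12; spikes in 0.05 s window at network-spike peak ÷ total network spikes; AUC; loss vs DMSO.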

Assay [6] is described as follows: CCTE_Shafer_MEA_dev_per_network_spike_spike_percent: CCTE's Neural Network Formation Assay for Percent of Spikes in a Network Spike, Shafer Lab (AID 2284054; active = hit-call score of the fitted dose curve at least 0.9, where 1 is the maximum; inactive = score below 0.9). As for the experimental part: CCTE_Shafer_MEA_dev assay is conducted using Axion Biosystems 48 well microelectrode array (MEA) plates and Maestro recording system. Each well of the MEA plate contains a grid of 16 microelectrodes embedded in the culture surface. Electrically active cells, such as neurons, can be cultured over the electrodes, and electrical activity in these cells can be recorded extracellularly. The spontaneous firing of neurons is captured from each electrode on a microsecond timescale providing both temporally and spatially precise data. […] The CCTE_Shafer_MEA_dev assay uses primary cultures of rat cortical neurons. Recordings are made on days post-plating 5, 7, 9 and 12. As these cultures mature over time, neural networks develop functional activity and form cohesive networks in which electrical activity can be highly coordinated. CCTE_Shafer_MEA_dev_per_network_spike_spike_percent is 1 of 19 assay components of the CCTE_Shafer_MEA_dev assay. It measures the percent of spikes (action potential firings) in a network spike (temporally-clustered group of spikes across multiple electrodes) as the number of spikes that occur within a 0.05 s time window at the peak of a network spike divided by the total number of spikes during a recording in a microelectrode array (MEA) using Axion Biosystems Maestro 768 channel amplifier with the AxIS adaptive spike detector. To collapse across multiple recordings made on days post-plating 5, 7, 9 and 12, the trapezoidal area-under-the-curve of the component is calculated.Data from the assay component CCTE_Shafer_MEA_dev_per_network_spike_spike_percent was analyzed into 1 assay endpoint. This assay endpoint, CCTE_Shafer_MEA_dev_per_network_spike_spike_percent, was analyzed in the negative analysis fitting direction relative to DMSO as the negative control and baseline of activity. Using a type of functional reporter, gain or loss-of-signal activity can be used to understand electrical activity.
(§1) On the day prior to culture, each well was coated thoroughly with 150 uL of 0.05% polyethyleneimine (PEI, Sigma Cat P3143) in 50 mM HEPES (Sigma Cat H7523) at a pH of 8. The plate was incubated at 37C for one hour. PEI was rinsed out with 500 uL of sterile water three times. Plates were stored at 4C until the day of culture. This culture was plated at a seeding density of 1.5 x 10^5 cells/well on a 48-well MEA plate, prepared as described above. Cells were administered via a 25 uL media/laminin ([…]; Sigma Cat L2020-1MG) drop directly onto the microelectrode array, as adding the cells with the laminin results in better attachment than pre-coating with laminin. After 2 hours, an additional 475 uL of cortical media was added and the cells returned to the incubator. Exposure starts at day 0 of plating and is continued over twelve days of network development until the experiment is terminated. Cells are fed with fresh medium on DIV 5 and 9, following the recordings on those days. The entire volume of media in the well is exchanged and any vehicle or compound treatment is renewed. Complete details are found in OP-NHEERL/ISTD/SBB/TJS/2015-03-r0 (available on request, email shafer.tim@epa.gov). Measurement of the electrical activity is non-invasive, and recordings can be made from the same plate over multiple different days of the culture. In cortical neurons, this allows for the measurement of extracellular action potentials over the period during which networks form in the MEA plate.

Assay [7] is described as follows: CCTE_Shafer_MEA_dev_LDH: CCTE's Lactate Dehydrogenase Assay for Cytotoxicity in the Neural Network Formation Assay, Shafer Lab (AID 2284068).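 Note: exposure for twelve days from plating with re-dosing on DIV 5 and 9.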 A digest of the protocol:
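Rat cortical primary neurons, MEA culture; dosing day 0–12, full medium plus compound exchange DIV 5, 9. Read-out: LDH enzyme activity, spectrophotometric. DMSO = negative control/baseline; signal loss → cytotoxicity.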

Assay [8] can be described thus: CCTE_Shafer_MEA_dev_AB: CCTE's Alamar Blue Assay for Cytotoxicity in the Neural Network Formation Assay, Shafer Lab (AID 2284083).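 Note: twelve days of exposure from plating with re-dosing on DIV 5 and 9.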 As for the experimental part:
CCTE_Shafer_MEA_dev assay is conducted using Axion Biosystems 48 well microelectrode array (MEA) plates and Maestro recording system. Each well of the MEA plate contains a grid of 16 microelectrodes embedded in the culture surface. Electrically active cells, such as neurons, can be cultured over the electrodes, and electrical activity in these cells can be recorded extracellularly. The spontaneous firing of neurons is captured from each electrode on a microsecond timescale providing both temporally and spatially precise data. […] The CCTE_Shafer_MEA_dev assay uses primary cultures of rat cortical neurons. Recordings are made on days post-plating 5, 7, 9 and 12. As these cultures mature over time, neural networks develop functional activity and form cohesive networks in which electrical activity can be highly coordinated. CCTE_Shafer_MEA_dev_AB is 1 of 19 assay components of the CCTE_Shafer_MEA_dev assay. It measures the resazurin reduction using fluorescence.Data from the assay component CCTE_Shafer_MEA_dev_AB was analyzed into 1 assay endpoint. This assay endpoint, CCTE_Shafer_MEA_dev_AB, was analyzed in the positive analysis fitting direction relative to DMSO as the negative control and baseline of activity. Using a type of viability reporter, loss-of-signal activity can be used to understand cell viability.
as §1, with “In cortical neurons, this allows for the measurement of extracellular action potentials over the period during which networks form in the MEA plate.” left out

Assay [9] in a line: UKN5_HCS_SBAD2_cell_viability: Viability Assessment in the University of Konstanz (UKN) Leist Lab Neurite Outgrowth Assay in human iPSC-derived immature Dorsal Root Ganglia Neurons (UKN5) (AID 2284056; active = hit-call score of the fitted dose curve at least 0.9, where 1 is the maximum; inactive = score below 0.9). In outline:
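iPSC-derived immature peripheral neurons (SBAD2) seeded on Matrigel with CHIR99021, SU5402 and DAPT, dosed 1 h later for 24 h. Viability from Hoechst H-33342 and calcein-AM live staining, high-content imaging; bidirectional fit versus DMSO.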

Assay [10] can be described thus: UKN5_HCS_SBAD2_neurite_outgrowth: University of Konstanz (UKN) Leist Lab Neurite Outgrowth Assay in human iPSC-derived immature Dorsal Root Ganglia Neurons (UKN5) (AID 2284070; active = hit-call score of the fitted dose curve at least 0.9, where 1 is the maximum; inactive = score below 0.9). As to conditions: actives raise or lower the signal. As for the experimental part:
UKN5_HCS_SBAD2 is a cell-based, multiplexed-readout assay screening for neurite outgrowth and cell viability that uses SBAD2 (peripheral neurons differentiated from iPSC), a human peripheral nervous system cell line, with measurements taken at […] after chemical dosing in a microplate: 96-well plate. UKN5, also referred to as PeriTox, is an assay that uses human iPSC line SBAD2 as a model of peripheral neurons. Following 24 hr chemical exposures in multi-well plates, neurite area is evaluated as a marker of neurite outgrowth using high-content imaging of cells stained with calcein-AM. Cell viability is assessed using stain Hoechst H-33342.UKN5_HCS_SBAD2_neurite_outgrowth is an assay component measured from the UKN5_HCS_SBAD2 assay. It is designed to make measurements of neurite outgrowth, a form of morphology reporter, as detected with Fluorescence intensity signals by HCS Fluorescent Imaging.The assay endpoint UKN5_HCS_SBAD2_neurite_outgrowth was analyzed with bidirectional fitting relative to DMSO as the negative control and baseline of activity. Using a type of morphology reporter, gain or loss-of-signal activity can be used to understand developmental effects. To generalize the intended target to other relatable targets, this assay endpoint is annotated to the neurodevelopment intended target family, where the subfamily is neurite outgrowth. […]

Results filed as inconclusive are left out. The source made the active and inactive calls. Rule for the calls, unless noted: active = hit-call score of the fitted dose curve at least 0.9, where 1 is the maximum; inconclusive = response in the unintended direction; inactive = score below 0.9.

In the case of `c1ccc2occc2c1`, the result in assay [1] and in assay [2] was inactive.

On to `Cc1ccc(C(C)(C)C)c(O)c1`, for which, in [2], the call was inactive.

With `CC(=O)CC(c1ccccc1)c1c(O)c2ccccc2oc1=O` (stereo unspecified), the outcome in [3], in [4], in assay [6], in [7] and in [8] was inactive. Further, the AC50 in [5] is 2.98 µM (active).

As to `CCN(CC)CCOc1ccc(C(=C(Cl)c2ccccc2)c2ccccc2)cc1`, the result in [1] and in assay [2] was inactive.

For `COC(=O)[C@H]1[C@H]2C[C@@H]3c4[nH]c5cc(OC)ccc5c4CCN3C[C@H]2C[C@@H](OC(=O)c2cc(OC)c(OC)c(OC)c2)[C@@H]1OC`, the concentration at half-maximal activity (AC50) in assay [3] was 2.71 µM (active); in assay [4], 2.18 µM (active); in assay [5] it was 4.8 µM (active); in assay [6], 15.3 µM (active); in assay [7], 6.75 µM (active); in assay [8] it was 10 µM (active). Further, the result in assay [1] and in assay [2] was inactive.

For `CC1=C(C)S(=O)(=O)CCS1(=O)=O`, the outcome in [2] was inactive.

Take `CN(C)C(=O)NC1(c2ccccc2)CCN(CC[C@@]2(c3ccc(F)c(F)c3)CN(C(=O)c3ccccc3)CCO2)CC1`: the compound was classed as inactive in [1] and in [2].

Regarding `OCC(CO)n1cnc(-c2ccc(F)cc2)c1-c1ccnc(Oc2ccccc2)n1`, the compound was called inactive in assay [2].

On to `OCC(O)CO`, for which the compound was called inactive in assay [3], in assay [4], in assay [5], in assay [6] and in assay [8].

As to `Cc1cc(Cc2ccc(N)c(C)c2)ccc1N`, the compound was called inactive in assay [1] and in [2].

For the compound `CN(C)CCCN1c2ccccc2Sc2ccc(Cl)cc21`, the AC50 was 3.38 µM (active) in assay [3]; 2.81 µM (active) in [4]; 4.44 µM (active) in [5]; 9.39 µM (active) in assay [6]; 13.7 µM (active) in assay [9]; 5.01 µM (active) in [7]. In addition, the results for the AC50 in [10] and in [8] were 6.11 µM (active) and 15 µM (active), respectively. The outcome in assay [1] and in [2] was inactive.

On to `Cc1c(C)c2c(c(C)c1O)CCC(C)(COc1ccc(CC3SC(=O)NC3=O)cc1)O2` (stereo unspecified), for which, in assay [1], the compound was called inactive.

As to `CN(C)C(=O)NC1(c2ccccc2)CCN(CCC[C@]2(c3ccc(Cl)c(Cl)c3)CCCN(C(=O)c3ccccc3)C2)CC1`, the compound was classed as inactive in assay [1] and in [2].

For the compound `O=C1NC(=O)C(c2ccccc2)(c2ccccc2)N1`, the compound was called inactive in assay [3], in assay [4], in assay [5], in assay [6], in assay [9] and in assay [7]. Further, the outcome in assay [10] was inactive.

Take `CCCC(=O)O`: the outcome in assay [1] and in assay [2] was inactive.

In the case of `O=C(O)CN(CC(=O)O)CC(=O)O`, the compound was classed as inactive in [2].

Consider `Oc1ccc(O)cc1`, for which the outcome in [1] and in assay [2] was inactive.

In the case of `CC(C)NCC(O)c1ccc(O)c(O)c1` (stereo unspecified), the call in assay [1] and in assay [2] was inactive.

On to `CC(C)COC(=O)CCCCC(=O)OCC(C)C`, for which the result in [1] and in [2] was inactive.

Take `NC(=Nc1ccccc1)Nc1ccccc1`: the compound was called inactive in assay [1] and in assay [2].

Consider `COc1ccc(OC(F)(F)F)cc1CN[C@H]1CCCN[C@H]1c1ccccc1`, for which the outcome in assay [1] and in assay [2] was inactive.

Turning to `CCc1cc(C2=C(C(=O)O)N(c3ccccc3C(F)(F)F)S(=O)(=O)c3ccccc32)cc2c1OCO2`, the compound was called inactive in [1] and in assay [2].

`C/C=C/c1ccc(OC)cc1`: the compound was classed as inactive in assay [1] and in assay [2].

For the compound `O=C1OC(c2ccc(O)cc2)(c2ccc(O)cc2)c2ccccc21`, the compound was called inactive in [1].

In the case of `Nc1nc(=S)c2[nH]cnc2[nH]1`, the compound was classed as inactive in assay [1] and in assay [2].

As for `Cc1cc(SC2=C(O)C[C@@](CCc3ccc(N)cc3)(C(C)C)OC2=O)c(C(C)(C)C)cc1CO`, in assay [2], the compound was called inactive.

Regarding `CCCCC(CC)COP(=O)(OCC(CC)CCCC)OCC(CC)CCCC` (stereo unspecified), the compound was called inactive in assay [2].

As for `O=C(N[C@@H](c1ccccc1)[C@@H]1CCCCN1)c1cccc(C(F)(F)F)c1Cl`, the call in assay [1] and in assay [2] was inactive.

Take `CSc1ccc(Oc2ccc(S(N)(=O)=O)cc2CN(C)C)cc1C`: the result in [1] was inactive.

In the case of `CC(N)=O`, the compound was called inactive in assay [2].

The values are drawn from PubChem BioAssay (EPA / NIEHS).
